The record followed here is the supplement of paper PMC8007513.

Structures can show the parent of a compound that is named as a salt. ± gives the standard error. About 130 (10%) of roughly 1,300 compounds showed an effect of 50% or more. The full list was thinned out, with strong results kept by preference.

The experiment concerns Trichoderma virens ATCC 9645. In words: growth yield (OD600) with compound + IPBC relative to untreated control; higher = less growth inhibition. Conditions: compound concentration: 100 uM, IPBC concentration: 200 ng/ml. Summed up:
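Growth appears as means of duplicate screens, relative to the control containing neither agent. To obtain it, OD600 was read on a BioTek EL800 at 40 h and 72 h. The cultures were 100 μl aliquots in 96-well plates at 30 °C, holding Trichoderma virens ATCC 9645 spores at 15,000 spores ml^−1 in potato dextrose broth, library compounds at 100 μM final, and, in some wells, a biocide at 200 ng ml^−1.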

In the case of `C[C@]12C[C@H](O)[C@H]3[C@@H](CCC4=CC(=O)CC[C@@]43C)[C@@H]1CC[C@@H]2C(=O)CO` [Corticosterone] + CCCCNC(=O)OCC#CI [3-iodo-2-propynyl butylcarbamate (IPBC)], the growth yield is, setting by setting: (40 h) 94.2 ± 7.8%; (72 h) 96.6 ± 5.6%.
Turning to `CCCN1CCCC[C@H]1C(=O)Nc1c(C)cccc1C` [Ropivacaine hydrochloride] + CCCCNC(=O)OCC#CI [3-iodo-2-propynyl butylcarbamate (IPBC)], the growth yield amounted to 88.5 ± 1.4% (40 h) and 91.98 ± 0.1% (72 h).
With `C[C@]12C=CC(=O)C=C1CC[C@@H]1[C@@H]2[C@@H](O)C[C@@]2(C)[C@H]1CC[C@]2(O)C(=O)CO` [Prednisolone] + CCCCNC(=O)OCC#CI [3-iodo-2-propynyl butylcarbamate (IPBC)], the growth yield came to 82.8 ± 2.1% (40 h) and 92.5 ± 0.42% (72 h).
For `N[C@@H](Cc1cc(I)c(Oc2ccc(O)c(I)c2)c(I)c1)C(=O)O` [Liothyronine] + CCCCNC(=O)OCC#CI [3-iodo-2-propynyl butylcarbamate (IPBC)], the growth yield reads like this: (40 h) 93.1 ± 10%; (72 h) 98.1 ± 6.4%.
For `NC(Cc1cc(I)c(Oc2cc(I)c(O)c(I)c2)c(I)c1)C(=O)O` (stereo not drawn) [Thyroxine (L)] + CCCCNC(=O)OCC#CI [3-iodo-2-propynyl butylcarbamate (IPBC)] the same measures were 100 ± 11% and 98.8 ± 9%.
For `O=C(O)Cc1cc(I)c(Oc2ccc(O)c(I)c2)c(I)c1` [Tiratricol, 3,3',5-triiodothyroacetic acid] + CCCCNC(=O)OCC#CI [3-iodo-2-propynyl butylcarbamate (IPBC)] the same measures were 44 ± 1.8% and 73.41 ± 0.63%.
`CCN(CC)CCNc1ccc(CO)c2sc3ccccc3c(=O)c12` [Hycanthone] + CCCCNC(=O)OCC#CI [3-iodo-2-propynyl butylcarbamate (IPBC)]: the growth yield (40 h) was 124 ± 2.7% and the growth yield (72 h) was 120 ± 0.63%.
For `COc1cc(NC(C)CCCN)c2ncccc2c1` (stereo not drawn) [Primaquine diphosphate] + CCCCNC(=O)OCC#CI [3-iodo-2-propynyl butylcarbamate (IPBC)] the same measures were 73.7 ± 11% and 117.7 ± 1.1%.
In the case of `COc1ccc(OC)c(C(O)CNC(=O)CN)c1` (stereo not drawn) [Midodrine hydrochloride] + CCCCNC(=O)OCC#CI [3-iodo-2-propynyl butylcarbamate (IPBC)], the growth yield is, setting by setting: (40 h) 96.1 ± 4.3%; (72 h) 104 ± 2.1%.
For `CCCC(C)(COC(N)=O)COC(=O)NC(C)C` (stereo not drawn) [Carisoprodol] + CCCCNC(=O)OCC#CI [3-iodo-2-propynyl butylcarbamate (IPBC)] the same measures were 84.8 ± 5.1% and 92.7 ± 5.5%.
For `CC(CCc1ccccc1)NCC(O)c1ccc(O)c(C(N)=O)c1` (stereo not drawn) [Labetalol hydrochloride] + CCCCNC(=O)OCC#CI [3-iodo-2-propynyl butylcarbamate (IPBC)], the growth yield is, setting by setting: (40 h) 73.38 ± 0.32%; (72 h) 87.15 ± 0.1%.
For `CCCCCCCCCCCCCCCC[N+](C)(C)CCN(Cc1ccc(OC)cc1)c1ncccn1` [Thonzonium bromide] + CCCCNC(=O)OCC#CI [3-iodo-2-propynyl butylcarbamate (IPBC)] the same measures were 3.34 ± 0.16% and 2.62 ± 0.1%.
For the compound `COc1ccc(CN(CCN(C)C)c2ccccn2)cc1` [Pyrilamine maleate] + CCCCNC(=O)OCC#CI [3-iodo-2-propynyl butylcarbamate (IPBC)], the growth yield (40 h) stood at 82.8 ± 4.6% and the growth yield (72 h) was found to be 92.4 ± 4.9%.
As for `CN(C)CCN(Cc1ccc(Cl)cc1)c1ccccn1` [Chloropyramine hydrochloride] + CCCCNC(=O)OCC#CI [3-iodo-2-propynyl butylcarbamate (IPBC)], the growth yield worked out at 76.1 ± 1.1% (40 h) and 92.3 ± 2.3% (72 h).
As to `COC(c1ccccc1)(c1ccccc1)[C@H](Oc1nc(C)cc(C)n1)C(=O)O` [Ambrisentan] + CCCCNC(=O)OCC#CI [3-iodo-2-propynyl butylcarbamate (IPBC)], the growth yield is, setting by setting: (40 h) 89.3 ± 5.7%; (72 h) 93.9 ± 3.9%.
For `NC(=O)N1c2ccccc2CC(=O)c2ccccc21` [Oxcarbazepine] + CCCCNC(=O)OCC#CI [3-iodo-2-propynyl butylcarbamate (IPBC)] the same measures were 83.4 ± 2.4% and 92.9 ± 1.9%.
As for `CCC(C)n1ncn(-c2ccc(N3CCN(c4ccc(OCC5COC(Cn6cncn6)(c6ccc(Cl)cc6Cl)O5)cc4)CC3)cc2)c1=O` (stereo not drawn) [Itraconazole] + CCCCNC(=O)OCC#CI [3-iodo-2-propynyl butylcarbamate (IPBC)], the growth yield is, setting by setting: (40 h) 14.3 ± 1.9%; (72 h) 11.3 ± 1.7%.
For `CC(C)N1CCN(c2ccc(OCC3COC(Cn4cncn4)(c4ccc(Cl)cc4Cl)O3)cc2)CC1` (stereo not drawn) [Terconazole] + CCCCNC(=O)OCC#CI [3-iodo-2-propynyl butylcarbamate (IPBC)] the same measures were 69.9 ± 2.5% and 87 ± 1.3%.
On the same counts, the results for `CC[C@@H]([C@H](C)O)n1ncn(-c2ccc(N3CCN(c4ccc(OC[C@@H]5CO[C@@](Cn6cncn6)(c6ccc(F)cc6F)C5)cc4)CC3)cc2)c1=O` [Posaconazole] + CCCCNC(=O)OCC#CI [3-iodo-2-propynyl butylcarbamate (IPBC)] are 3.97 ± 1.4% and 3.78 ± 1.7%.
As to `CC(=O)N1CCN(c2ccc(OCC3COC(Cn4ccnc4)(c4ccc(Cl)cc4Cl)O3)cc2)CC1` (stereo not drawn) [Ketoconazole] + CCCCNC(=O)OCC#CI [3-iodo-2-propynyl butylcarbamate (IPBC)], the growth yield (40 h) was 3.34 ± 0.48% and the growth yield (72 h) amounted to 2.52 ± 0.42%.
On the same counts, the results for `C[N+]1([O-])[C@@H]2C[C@@H](OC(=O)[C@H](CO)c3ccccc3)C[C@H]1[C@@H]1O[C@@H]12` (stereo partly drawn) [Scopolamin-N-oxide hydrobromide] + CCCCNC(=O)OCC#CI [3-iodo-2-propynyl butylcarbamate (IPBC)] are 103 ± 2.2% and 102 ± 1.1%.
On the same counts, the results for `CC(C)c1cccc(C(C)C)c1O` [Propofol] + CCCCNC(=O)OCC#CI [3-iodo-2-propynyl butylcarbamate (IPBC)] are 101 ± 2.9% and 98.4 ± 1.3%.
`CO[C@@]1(NC(=O)C2SC(=C(C(N)=O)C(=O)O)S2)C(=O)N2C(C(=O)O)=C(CSc3nnnn3C)CS[C@@H]21` (stereo partly drawn) [Cefotetan] + CCCCNC(=O)OCC#CI [3-iodo-2-propynyl butylcarbamate (IPBC)]: the growth yield runs as follows: (40 h) 94.8 ± 2.4%; (72 h) 96.5 ± 1.9%.
On the same counts, the results for `NS(=O)(=O)c1cc2c(cc1C(F)(F)F)NCNS2(=O)=O` [Hydroflumethiazide] + CCCCNC(=O)OCC#CI [3-iodo-2-propynyl butylcarbamate (IPBC)] are 89.1 ± 1.1% and 92.4 ± 0.73%.
